Among the data in PubChem BioAssay (NCI) are growth values, retold here.

About 83,000 compounds went through this panel and 20% of them were active in at least one assay; those are over-represented in the sample as a whole.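 A percent growth of 40 corresponds to 60% growth inhibition; 0 means no net growth; -100 means all cells died. Active threshold: below 10.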 Unmarked numbers belong to inactive results. Activity calls are given as the source filed them.

Some test systems named below: RPMI-8226 leukemia; OVCAR-8 ovarian; OVCAR-5 ovarian; SK-OV-3 ovarian; IGROV1 ovarian; OVCAR-3 ovarian; HS 578T breast; NCI/ADR-RES ovarian; T-47D breast.
Common to all, as to test: NCI-60 one-dose screen, 48 h (100 = growth as untreated, 0 = no growth, -100 = all killed)
Common to all, as to details: 10 µM unless noted

As for `CN(C)CSc1nc2ccccc2s1`, the growth was 98.7% in the experiment on RPMI-8226 leukemia; 104% with OVCAR-8 ovarian; 93.6% in the experiment on OVCAR-5 ovarian; 84.7% with SK-OV-3 ovarian; 83.7% with IGROV1 ovarian; 99.9% in the experiment with OVCAR-3 ovarian. Further, the growth in the experiment with HS 578T breast was 116%; in the experiment on NCI/ADR-RES ovarian, 102%; with T-47D breast, 86.7%.
With `O=C1c2ccccc2C(=O)c2c1oc1c2c(=O)[nH]c2ccccc21`, the growth with RPMI-8226 leukemia was 62.7%; with OVCAR-8 ovarian, 35.6%; in the experiment on OVCAR-5 ovarian, 102%; in the experiment with SK-OV-3 ovarian, 104%; with IGROV1 ovarian, 55.1%; in the experiment with OVCAR-3 ovarian, -14.8% (active). Further, the growth was 88.3% in the experiment with HS 578T breast, 40.8% in the experiment with NCI/ADR-RES ovarian and 22.5% with T-47D breast.
Regarding `Nc1c(C(=O)Nc2ccccn2)sc2nc3c(cc12)CCCCC3`, the growth in the experiment with RPMI-8226 leukemia is 11.4%; in the experiment on OVCAR-8 ovarian, 19.1%; with OVCAR-5 ovarian it was 39.6%; in the experiment with SK-OV-3 ovarian, 36.2%; with IGROV1 ovarian, 44.9%; in the experiment with OVCAR-3 ovarian, -3.52% (active). Further, the growth is 30.5% in the experiment on HS 578T breast and 36.4% with T-47D breast.
With `Oc1c(CCl)cc(Cl)cc1Cc1cc(Cl)cc(Cc2cc(Cl)cc(CCl)c2O)c1O`, the growth is 4.65% (active) in the experiment with RPMI-8226 leukemia; 16.7% with OVCAR-8 ovarian; 79.8% with OVCAR-5 ovarian; 36% with SK-OV-3 ovarian; 37.8% with IGROV1 ovarian; 19.2% in the experiment with OVCAR-3 ovarian. Further, the results for the growth with HS 578T breast, with NCI/ADR-RES ovarian and in the experiment with T-47D breast were 26.1%, 14% and 22.1%, respectively.
For `CCOC(=O)c1c(C(F)(F)F)n([O-])c2ccc(Cl)cc2[n+]1=O`, the growth with RPMI-8226 leukemia is -69.8% (active); in the experiment on OVCAR-8 ovarian, -42.6% (active); in the experiment with OVCAR-5 ovarian it was -27.8% (active); with SK-OV-3 ovarian, 66.6%; with IGROV1 ovarian it was -30.3% (active); with OVCAR-3 ovarian, -70.5% (active). Moreover, the figures for the growth with HS 578T breast, in the experiment with NCI/ADR-RES ovarian and in the experiment on T-47D breast were 13.8%, 8.49% (active) and -53% (active), respectively.
Turning to `C=C1C(=O)O[C@H]2[C@H]1CC/C(COC(=O)Nc1nc3ccccc3[nH]1)=C\CC[C@@]1(C)O[C@@H]21`, the growth is 31.6% in the experiment on RPMI-8226 leukemia; 80.8% in the experiment with OVCAR-8 ovarian; 127% in the experiment on OVCAR-5 ovarian; 89.1% with SK-OV-3 ovarian; 27.9% with IGROV1 ovarian; 17.3% in the experiment on OVCAR-3 ovarian. Further, the growth was 94.5% in the experiment on HS 578T breast, 92.1% with NCI/ADR-RES ovarian and 50.3% in the experiment with T-47D breast.
Take `CCCCCCN1C(=O)CN=C1Nc1ccc2cc3ccc(NC4=NCC(=O)N4CCCCCC)cc3nc2c1`: the growth was -22.6% (active) in the experiment with RPMI-8226 leukemia; 73.9% in the experiment on OVCAR-8 ovarian; 75% with OVCAR-5 ovarian; 103% in the experiment on SK-OV-3 ovarian; 53.7% in the experiment on IGROV1 ovarian; -35.9% (active) in the experiment with OVCAR-3 ovarian. In addition, the growth in the experiment on HS 578T breast is 56.6%; with NCI/ADR-RES ovarian, 81.3%; in the experiment on T-47D breast it was 32.9%.
Take `C=C(C)[C@@H]1CC[C@]2(C(=O)O)CC[C@]3(C)[C@H](CC[C@@H]4[C@@]5(C)C[C@@H](CC#Cc6ccccc6C)C(=O)C(C)(C)[C@@H]5CC[C@]43C)[C@@H]12`: the growth in the experiment with RPMI-8226 leukemia is 14.6%; in the experiment with OVCAR-8 ovarian, 24.3%; with OVCAR-5 ovarian, 61%; in the experiment with SK-OV-3 ovarian it was 34.2%; with IGROV1 ovarian, 62%; with OVCAR-3 ovarian, 18.3%. Moreover, the growth in the experiment with HS 578T breast is 45%; in the experiment on NCI/ADR-RES ovarian, 48%; in the experiment on T-47D breast, 20.7%.
In the case of `O=C(C[n+]1cccc2cc(Cl)ccc21)c1ccc2c(c1)CCCC2`, the growth with RPMI-8226 leukemia was 7.65% (active); in the experiment on OVCAR-8 ovarian, 25.6%; with OVCAR-5 ovarian, 28.3%; with SK-OV-3 ovarian, 16.9%; with IGROV1 ovarian it was 33.7%; in the experiment with OVCAR-3 ovarian it was 0.868% (active). The growth was 37.5% in the experiment on HS 578T breast, 101% with NCI/ADR-RES ovarian and 2.41% (active) in the experiment on T-47D breast.
With `Cc1cc(NC(=O)CNc2nc(Oc3ccc(F)cc3)nc(-c3ccc(F)cc3)n2)ccc1Cl`, the growth with RPMI-8226 leukemia was 96.6%; in the experiment with OVCAR-8 ovarian, 102%; with OVCAR-5 ovarian it was 103%; with SK-OV-3 ovarian, 93.7%; in the experiment on IGROV1 ovarian, 106%; with OVCAR-3 ovarian it was 116%. In addition, the growth is 85.8% in the experiment with HS 578T breast, 101% in the experiment on NCI/ADR-RES ovarian and 91.3% with T-47D breast.
Turning to `OCCNc1nc(NCCO)nc(Nc2ccc(C3=NN(c4cc(Cl)cc(Cl)c4)C(c4ccc(Cl)cc4)C3)cc2)n1` (stereo not given), the growth with RPMI-8226 leukemia is -8.1% (active); in the experiment with OVCAR-8 ovarian, 20.8%; in the experiment on OVCAR-5 ovarian it was 86%; in the experiment on SK-OV-3 ovarian, 83.1%; in the experiment with IGROV1 ovarian, -11.6% (active); in the experiment with OVCAR-3 ovarian, -60.4% (active). For the same molecule, the growth in the experiment with HS 578T breast is 11.6%; with NCI/ADR-RES ovarian, 20.6%; with T-47D breast, 87.1%.
Turning to `CCCn1cc(/C=N\N=C2\C(=O)Nc3ccc(C)cc32)c2ccccc21`, the growth was -24.9% (active) with RPMI-8226 leukemia; 47.5% in the experiment with OVCAR-8 ovarian; 84.6% with OVCAR-5 ovarian; 88.4% in the experiment on SK-OV-3 ovarian; 39.4% in the experiment on IGROV1 ovarian; 2.1% (active) in the experiment with OVCAR-3 ovarian. The growth in the experiment with HS 578T breast is 74%; with NCI/ADR-RES ovarian, 76.3%; in the experiment with T-47D breast, 39.6%.
With `CC1(C)[C@@H](O)CC[C@]2(C)[C@H]3CC[C@@H]4[C@H]5[C@H](c6cn(-c7ccccc7)nn6)CC[C@]5(CO)CC[C@@]4(C)[C@]3(C)CC[C@@H]12`, the growth in the experiment with RPMI-8226 leukemia was 73.2%; with OVCAR-8 ovarian it was 85.2%; with OVCAR-5 ovarian it was 118%; in the experiment with SK-OV-3 ovarian, 103%; with IGROV1 ovarian, 119%; in the experiment on OVCAR-3 ovarian it was 88.2%. Further, the growth in the experiment on HS 578T breast was 94.6%; in the experiment with NCI/ADR-RES ovarian it was 80.9%; in the experiment with T-47D breast, 63.9%.
Turning to `CN(C)C1=NCCN1`, the growth in the experiment with RPMI-8226 leukemia was 95.2%; in the experiment with OVCAR-8 ovarian, 104%; in the experiment on OVCAR-5 ovarian, 104%; in the experiment on SK-OV-3 ovarian, 109%; with IGROV1 ovarian it was 104%; in the experiment on OVCAR-3 ovarian it was 104%. The growth is 106% in the experiment with HS 578T breast, 106% in the experiment on NCI/ADR-RES ovarian and 110% with T-47D breast.
